Source: the supplement of paper PMC12297408
Structures can show the parent of a compound that is named as a salt.

tested on: Plasmodium falciparum NF54/iGP1_RE9H ulg8 stage V gametocytes; assay: gametocyte viability (luciferase signal relative to DMSO control) (% of DMSO control); higher = less gametocytocidal activity, active = 50 or less; details: concentration: 1 µM; exposure time: 72 h
Procedure: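 Synchronous P. falciparum NF54/iGP1_RE9H ulg8 mature stage V gametocytes (day 12) were exposed to Cayman Epigenetics Screening Library compounds at 10 µM or 1 µM for 72 h at 37 °C. Viability was read as RE9H luciferase bioluminescence, normalised to DMSO plate controls (100%); 50 µM methylene blue was the positive control.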

| Compound | gametocyte viability |
| --- | --- |
| O=C(CCCCCCC(=O)NO)NO [Suberohydroxamic Acid] | 106 (inactive) |
| Cc1ccc(-n2sc3ccccc3c2=O)cc1 | 90.8 (inactive) |
| O=C(CCl)Nc1ccc(S(=O)(=O)c2ccc(NC(=O)CCl)cc2)cc1 | 78.5 (inactive) |
| CCCCN(Cc1ccc(C(=O)NO)cc1)C(=O)Nc1ccccc1 [Nexturastat A] | 103 (inactive) |
| Nc1ncn([C@H]2C[C@H](O)[C@@H](CO)O2)c(=O)n1 [Decitabine] | 90.6 (inactive) |
| CC(C)N(CCCNC(=O)Nc1ccc(C(C)(C)C)cc1)C[C@H]1O[C@@H](n2cc(Br)c3c(N)ncnc32)[C@H](O)[C@@H]1O | 88 (inactive) |
| CNCCN1CCC(OCc2ccccc2)CC1 [MS049 (hydrochloride)] | 84.2 (inactive) |
| C#CCC(CCCCCC)C(=O)O (stereo not given) [2-hexyl-4-Pentynoic Acid] | 89.2 (inactive) |
| Nc1ccn([C@@H]2O[C@H](CO)[C@@H](O)C2(F)F)c(=O)n1 [Gemcitabine] | 91.5 (inactive) |
| CCCC(CCC)C(=O)O [Valproic Acid (sodium salt)] | 86.9 (inactive) |
| CCN(c1cc(-c2ccc(CN3CCOCC3)cc2)cc(C(=O)NCc2c(C)cc(C)[nH]c2=O)c1C)C1CCOCC1 | 95.1 (inactive) |
| COC(=O)c1ccc2c(c1)nc(NC(=O)c1ccccc1)n2CCCc1ccccc1 | 86.9 (inactive) |
| O=C(/C=C/c1cccc(C(=O)NO)c1)NO | 89.2 (inactive) |
| Cn1cccc1C(=O)N1CCc2cc(C(=O)NO)ccc2C1 [HDAC6 Inhibitor] | 87 (inactive) |
| CN(C)CCCNC(=O)c1ccc(-c2cc(O)c3ncccc3c2)cc1 | 85.2 (inactive) |
| O=C(NCc1ccccc1)c1c(/N=C/c2c(O)ccc3ccccc23)sc2c1CCCC2 | 103 (inactive) |
| O=C(NC[C@H](O)CN1CCc2ccccc2C1)c1cc(NC2COC2)ncn1 | 90 (inactive) |
| O=C(O)c1ccc(CN2CCC(CN[C@@H]3C[C@H]3c3ccccc3)CC2)cc1 | 86.7 (inactive) |
| CN1CCN(c2ccc(-c3cccc(CN4CCOCC4)c3)cc2NC(=O)c2c[nH]c(=O)cc2C(F)(F)F)CC1 | 89.4 (inactive) |
| Cn1c(=O)cc(C(=O)Nc2ccc3c(c2)OCCO3)c2ccccc21 | 82.8 (inactive) |

same assay, conditions: concentration: 10 µM; exposure time: 72 h

| Compound | gametocyte viability |
| --- | --- |
| O=C(CCCCCCC(=O)NO)NO [Suberohydroxamic Acid] | 87.9 (inactive) |
| Cc1ccc(-n2sc3ccccc3c2=O)cc1 | 59.8 (inactive) |
| O=C(CCl)Nc1ccc(S(=O)(=O)c2ccc(NC(=O)CCl)cc2)cc1 | 45 (active) |
| CCCCN(Cc1ccc(C(=O)NO)cc1)C(=O)Nc1ccccc1 [Nexturastat A] | 67.7 (inactive) |
| Nc1ncn([C@H]2C[C@H](O)[C@@H](CO)O2)c(=O)n1 [Decitabine] | 90 (inactive) |
| CC(C)N(CCCNC(=O)Nc1ccc(C(C)(C)C)cc1)C[C@H]1O[C@@H](n2cc(Br)c3c(N)ncnc32)[C@H](O)[C@@H]1O | 49.3 (active) |
| CNCCN1CCC(OCc2ccccc2)CC1 [MS049 (hydrochloride)] | 79.7 (inactive) |
| C#CCC(CCCCCC)C(=O)O (stereo not given) [2-hexyl-4-Pentynoic Acid] | 95.4 (inactive) |
| Nc1ccn([C@@H]2O[C@H](CO)[C@@H](O)C2(F)F)c(=O)n1 [Gemcitabine] | 85.8 (inactive) |
| CCCC(CCC)C(=O)O [Valproic Acid (sodium salt)] | 86.4 (inactive) |
| CCN(c1cc(-c2ccc(CN3CCOCC3)cc2)cc(C(=O)NCc2c(C)cc(C)[nH]c2=O)c1C)C1CCOCC1 | 93 (inactive) |
| COC(=O)c1ccc2c(c1)nc(NC(=O)c1ccccc1)n2CCCc1ccccc1 | 54.7 (inactive) |
| O=C(/C=C/c1cccc(C(=O)NO)c1)NO | 75.4 (inactive) |
| Cn1cccc1C(=O)N1CCc2cc(C(=O)NO)ccc2C1 [HDAC6 Inhibitor] | 91.2 (inactive) |
| CN(C)CCCNC(=O)c1ccc(-c2cc(O)c3ncccc3c2)cc1 | 49.8 (active) |
| O=C(NCc1ccccc1)c1c(/N=C/c2c(O)ccc3ccccc23)sc2c1CCCC2 | 94.2 (inactive) |
| O=C(NC[C@H](O)CN1CCc2ccccc2C1)c1cc(NC2COC2)ncn1 | 89.1 (inactive) |
| O=C(O)c1ccc(CN2CCC(CN[C@@H]3C[C@H]3c3ccccc3)CC2)cc1 | 88.4 (inactive) |
| CN1CCN(c2ccc(-c3cccc(CN4CCOCC4)c3)cc2NC(=O)c2c[nH]c(=O)cc2C(F)(F)F)CC1 | 94.1 (inactive) |
| Cn1c(=O)cc(C(=O)Nc2ccc3c(c2)OCCO3)c2ccccc21 | 86.7 (inactive) |
